Results on 35 molecules are retold here after PubChem BioAssay AID2763 (National Center for Advancing Translational Sciences (NCATS), 2010).

Inconclusive results are not listed. The source made the active and inactive calls. Calls follow the shape of the dose curve; as a rule, active = well fitted inhibition curve with a large enough effect; inconclusive = small, poorly fitted or top-dose-only effect, or effect the other way; inactive = no such curve, though single readings can be large or run the other way.
Potency is read from the fitted curve at half-maximal effect.

The nature of the assay: Concentration response confirmation VP16 counterscreen for inhibitors of ROR gamma transcriptional activity. Also: nearly all actives have a fitted effect of over 70% in size. Particulars: Drosophila S2 Gal4-VP16 UAS-luciferase, luminescence, 20 h; series mostly up to 46.1 µM. The method, boiled down:
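Drosophila Schneider cells stably carrying Gal4-VP16 under metallothionein promoter plus UAS-Photinus luciferase. Compound preincubated 1 hr, then 700 uM copper sulfate induction for 20 hr at ambient temperature; luminescence read.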
On to `Cc1ccc(Oc2nc(-c3ccccn3)nc3ccccc23)cc1`, for which the Potency was 3.53 µM (active).

In the case of `CCNC(=O)CCc1nc(-c2ccc(C(C)(C)C)cc2)no1`, the Potency is 4.45 µM (active).

Take `CC(C)(C)c1ccc(-c2noc(CCC(=O)Nc3cccnc3)n2)cc1`: the Potency is 1.99 µM (active).

Regarding `O=C(NCC1CCCO1)C(C(=O)c1ccccc1)n1ccccc1=O` (stereo not given), the Potency result was “inactive”.

With `Cc1cccc(-c2nc3cc(NC(=O)C4CCCO4)ccc3o2)c1` (stereo not given), the Potency was 2.5 µM (active).

In the case of `CCC(C)NC(=O)CSc1nnc(-c2cc(-c3ccc(C)cc3)nc3ccccc23)n1N` (stereo not given), the Potency entry is “inactive”.

For the molecule `O=C(c1cc(-c2ccc(Cl)cc2)n[nH]1)N1CCc2ccccc2C1`, the Potency entry is “inactive”.

With `Cc1nc2c(-c3ccccc3)cnn2c(N)c1-c1ccccc1`, the Potency is 11.2 µM (active).

Take `CCn1cc(C(=O)O)c(=O)c2cnc(N3CCN(C(=S)NC(=O)c4ccccc4)CC3)nc21`: the Potency result was “inactive”.

In the case of `CCOc1ccc2nc(NC(=O)c3cnccn3)sc2c1`, the Potency was 9.96 µM (active).

With `NC(=O)/C=C/C(=O)Nc1ccc(Cl)cc1`, the Potency is 8.88 µM (active).

With `OCCNc1nc2ccccc2n1-c1ncnc2sc3c(c12)CCC3`, the Potency is 15.8 µM (active).

On to `Cc1nnsc1C(=O)NC1CCCc2c1cnn2-c1ccc(C(C)(C)C)cc1` (stereo not given), for which the Potency is 22.3 µM (active).

In the case of `COCCC1CCCCN1C(=O)c1cc(COc2ccc(-n3cncn3)cc2)on1` (stereo not given), the Potency was 19.9 µM (active).

Consider `CC(C)CC(=O)NS(=O)(=O)c1ccc(N)cc1`, for which the Potency result was “inactive”.

As for `COC(=O)c1ccc(OCC(=O)c2ccc(O)cc2O)cc1`, the Potency is 1.58 µM (active).

In the case of `COc1ccc(-n2ncc(Cl)c(Cl)c2=O)cc1`, the Potency was 19.9 µM (active).

Consider `COCC1CCCCN1C(=O)c1cc(COc2ccc3ncccc3c2)on1` (stereo not given), for which the Potency is 7.05 µM (active).

Consider `CCN(CC(=O)NCCc1ccc(Cl)cc1)Cc1nc2ccccc2c(=O)[nH]1`, for which the Potency was 25 µM (active).

On to `Cc1c(CCC(=O)N[C@@H](CC(C)C)C(=O)O)c(=O)oc2cc3oc4c(c3cc12)CCCC4`, for which the Potency is 4.99 µM (active).

On to `CCOc1ccc(C(=O)Nc2nc3ccccc3[nH]2)cc1OCC`, for which the Potency was 12.5 µM (active).

As to `Fc1cccc2sc(Nc3nnc(-c4ccco4)o3)nc12`, the Potency was 6.28 µM (active).

As to `CC(C)(C)NC(=O)CSc1nc2ccc(NC(=O)CSc3nnnn3Cc3ccccc3)cc2s1`, the Potency was 12.5 µM (active).

For `CN(Cc1nc2ccccc2c(=O)[nH]1)Cc1nc2ccsc2c(=O)[nH]1`, the Potency was 4.99 µM (active).

Turning to `Cc1ccc(C)c(-n2[nH]c3c4c(ccc3c2=O)C(=O)c2ccccc2C4=O)c1`, the Potency entry is “inactive”.

Take `Cc1ccc(C)c(/C=N/n2cc(-c3ccccc3)[nH]c2=S)c1`: the Potency is 9.96 µM (active).

In the case of `O=C(CSc1nc2ccc(NC(=O)CSc3nnnn3Cc3ccccc3)cc2s1)Nc1ccccc1`, the Potency entry is “inactive”.

Turning to `CCn1cc(C(=O)O)c(=O)c2cc(F)c(N3CCN(C(=S)NC(=O)c4ccccc4C)CC3)cc21`, the Potency result was “inactive”.

With `CCOC(=O)[C@@H]1[C@H]2COc3ccc(Br)cc3[C@@H]2N2C(=O)N(c3ccccc3)C(=O)[C@@]12C`, the Potency result is “inactive”.

Regarding `CCn1nc(C)c(CN2CCC(n3nccc3NC(=O)c3ccc4c(c3)OCO4)CC2)c1C`, the Potency entry is “inactive”.

For `COc1ccc2[nH]c(C)c(CCN(Cc3cccs3)C(=S)Nc3ccccc3OC)c2c1`, the Potency entry is “inactive”.

Turning to `Cc1ccc(OCCCC(=O)Nc2nc3ccccc3[nH]2)cc1`, the Potency result is “inactive”.

Turning to `C=CCn1c(SCC(=O)c2ccc(OC)cc2)nnc1-c1cc2cccc(OC)c2o1`, the Potency result was “inactive”.

Take `CCN(C1CCCCC1)S(=O)(=O)c1ccc(S(=O)(=O)NCc2ccncc2)cc1`: the Potency is 28.1 µM (active).

For `Cc1ccccc1NC(=O)CCN1CCN(C)CC1`, the Potency result was “inactive”.
